The results in this text go back to the supplement of paper PMC10849652.

Targets with a hit are over-represented here; the source holds about 7,900 in all. About 0.6% of all pairs of compound and target were hits. Values without a mark were called inactive.

UniProt Q9HCC0, sequence (Q9HCC0 whole entry, looked up): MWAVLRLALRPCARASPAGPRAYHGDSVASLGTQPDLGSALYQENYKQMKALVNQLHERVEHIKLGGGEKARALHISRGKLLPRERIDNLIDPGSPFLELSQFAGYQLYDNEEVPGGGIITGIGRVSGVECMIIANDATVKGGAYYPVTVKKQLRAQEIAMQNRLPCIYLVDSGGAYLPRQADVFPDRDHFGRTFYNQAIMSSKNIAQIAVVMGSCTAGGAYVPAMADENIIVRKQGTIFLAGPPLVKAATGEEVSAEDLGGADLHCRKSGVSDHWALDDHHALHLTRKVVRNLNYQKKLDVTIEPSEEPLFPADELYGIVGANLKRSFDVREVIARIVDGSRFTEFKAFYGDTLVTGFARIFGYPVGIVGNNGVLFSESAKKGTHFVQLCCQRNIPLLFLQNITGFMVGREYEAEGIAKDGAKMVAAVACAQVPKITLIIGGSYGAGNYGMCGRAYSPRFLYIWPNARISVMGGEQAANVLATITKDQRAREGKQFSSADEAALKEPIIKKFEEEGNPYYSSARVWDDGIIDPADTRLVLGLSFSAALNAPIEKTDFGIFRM
UniProt Q9Y2E5, sequence (Q9Y2E5 whole entry, looked up): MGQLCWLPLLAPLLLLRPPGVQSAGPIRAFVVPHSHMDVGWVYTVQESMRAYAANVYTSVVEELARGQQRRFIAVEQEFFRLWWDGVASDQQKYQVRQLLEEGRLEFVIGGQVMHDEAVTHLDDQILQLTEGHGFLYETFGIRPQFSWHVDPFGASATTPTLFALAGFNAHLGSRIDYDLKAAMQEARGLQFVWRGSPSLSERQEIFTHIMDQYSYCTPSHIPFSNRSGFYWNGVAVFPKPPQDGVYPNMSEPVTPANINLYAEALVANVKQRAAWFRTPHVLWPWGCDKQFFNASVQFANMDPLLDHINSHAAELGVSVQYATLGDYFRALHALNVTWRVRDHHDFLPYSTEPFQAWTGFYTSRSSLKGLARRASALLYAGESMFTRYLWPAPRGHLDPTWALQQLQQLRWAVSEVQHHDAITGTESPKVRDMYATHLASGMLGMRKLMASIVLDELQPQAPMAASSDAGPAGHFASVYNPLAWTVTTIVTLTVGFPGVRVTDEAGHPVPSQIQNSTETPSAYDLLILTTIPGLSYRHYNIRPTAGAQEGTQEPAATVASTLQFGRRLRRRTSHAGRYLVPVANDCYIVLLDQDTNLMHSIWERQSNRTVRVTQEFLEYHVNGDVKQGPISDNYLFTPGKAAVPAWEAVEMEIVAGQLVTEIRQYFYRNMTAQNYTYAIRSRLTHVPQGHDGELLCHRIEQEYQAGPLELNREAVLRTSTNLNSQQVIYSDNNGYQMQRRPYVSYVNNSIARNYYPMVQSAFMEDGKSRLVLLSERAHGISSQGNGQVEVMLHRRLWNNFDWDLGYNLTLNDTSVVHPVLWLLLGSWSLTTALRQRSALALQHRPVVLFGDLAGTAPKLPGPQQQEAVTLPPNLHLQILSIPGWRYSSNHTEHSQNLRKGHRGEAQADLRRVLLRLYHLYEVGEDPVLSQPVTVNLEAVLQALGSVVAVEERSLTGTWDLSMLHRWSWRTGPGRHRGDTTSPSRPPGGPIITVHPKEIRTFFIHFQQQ
UniProt Q92615, sequence (Q92615 whole entry, looked up): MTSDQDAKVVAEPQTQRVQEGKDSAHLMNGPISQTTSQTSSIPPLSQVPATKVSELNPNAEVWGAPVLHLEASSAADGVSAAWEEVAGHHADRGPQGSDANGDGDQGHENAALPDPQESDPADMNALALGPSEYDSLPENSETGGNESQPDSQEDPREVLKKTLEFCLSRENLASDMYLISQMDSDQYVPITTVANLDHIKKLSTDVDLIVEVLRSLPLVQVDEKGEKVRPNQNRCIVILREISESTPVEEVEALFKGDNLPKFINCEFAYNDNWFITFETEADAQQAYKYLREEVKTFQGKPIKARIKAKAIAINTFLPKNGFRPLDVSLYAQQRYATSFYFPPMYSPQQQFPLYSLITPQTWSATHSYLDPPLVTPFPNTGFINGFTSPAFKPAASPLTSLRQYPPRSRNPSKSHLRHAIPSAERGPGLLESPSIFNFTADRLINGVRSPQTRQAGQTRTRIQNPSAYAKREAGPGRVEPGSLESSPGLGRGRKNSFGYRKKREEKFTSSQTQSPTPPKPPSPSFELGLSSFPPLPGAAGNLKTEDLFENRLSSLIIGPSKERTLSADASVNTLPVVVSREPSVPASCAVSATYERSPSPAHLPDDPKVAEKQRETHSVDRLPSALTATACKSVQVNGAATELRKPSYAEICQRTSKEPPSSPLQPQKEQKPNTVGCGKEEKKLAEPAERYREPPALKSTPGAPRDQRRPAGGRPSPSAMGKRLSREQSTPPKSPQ
UniProt Q71RC2, sequence (Q71RC2 whole entry, looked up): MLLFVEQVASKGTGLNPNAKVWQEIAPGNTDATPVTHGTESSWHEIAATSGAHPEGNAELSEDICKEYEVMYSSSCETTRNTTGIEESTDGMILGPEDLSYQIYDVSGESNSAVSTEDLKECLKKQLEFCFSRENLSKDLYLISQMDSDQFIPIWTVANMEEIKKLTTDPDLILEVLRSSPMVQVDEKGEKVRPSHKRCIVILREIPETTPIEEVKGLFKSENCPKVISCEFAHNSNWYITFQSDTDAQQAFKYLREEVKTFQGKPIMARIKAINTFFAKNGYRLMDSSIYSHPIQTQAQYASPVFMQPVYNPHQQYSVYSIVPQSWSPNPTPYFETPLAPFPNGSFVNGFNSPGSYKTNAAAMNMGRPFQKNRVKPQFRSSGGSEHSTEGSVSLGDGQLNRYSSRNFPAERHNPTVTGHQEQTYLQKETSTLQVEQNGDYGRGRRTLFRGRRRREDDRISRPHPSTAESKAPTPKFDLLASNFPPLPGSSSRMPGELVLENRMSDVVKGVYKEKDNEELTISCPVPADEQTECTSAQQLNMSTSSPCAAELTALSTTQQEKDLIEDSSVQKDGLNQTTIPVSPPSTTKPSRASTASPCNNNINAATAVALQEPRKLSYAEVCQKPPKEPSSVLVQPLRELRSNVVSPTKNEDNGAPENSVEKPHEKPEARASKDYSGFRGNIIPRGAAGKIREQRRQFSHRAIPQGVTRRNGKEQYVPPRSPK
UniProt Q8IW41, sequence (Q8IW41 whole entry, looked up): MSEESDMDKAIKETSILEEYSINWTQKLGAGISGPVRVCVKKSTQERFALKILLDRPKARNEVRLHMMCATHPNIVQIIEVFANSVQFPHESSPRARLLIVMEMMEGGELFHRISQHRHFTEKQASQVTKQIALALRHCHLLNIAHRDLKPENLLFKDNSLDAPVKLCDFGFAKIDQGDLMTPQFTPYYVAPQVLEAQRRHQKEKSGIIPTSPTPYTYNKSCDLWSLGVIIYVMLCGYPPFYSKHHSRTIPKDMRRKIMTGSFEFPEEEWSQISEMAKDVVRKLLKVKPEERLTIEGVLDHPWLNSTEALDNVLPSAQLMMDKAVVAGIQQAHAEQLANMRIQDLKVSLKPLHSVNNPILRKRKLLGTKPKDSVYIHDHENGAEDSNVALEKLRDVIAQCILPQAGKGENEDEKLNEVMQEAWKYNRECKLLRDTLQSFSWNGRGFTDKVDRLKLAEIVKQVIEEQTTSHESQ
UniProt Q6N075, sequence (Q6N075 whole entry, looked up): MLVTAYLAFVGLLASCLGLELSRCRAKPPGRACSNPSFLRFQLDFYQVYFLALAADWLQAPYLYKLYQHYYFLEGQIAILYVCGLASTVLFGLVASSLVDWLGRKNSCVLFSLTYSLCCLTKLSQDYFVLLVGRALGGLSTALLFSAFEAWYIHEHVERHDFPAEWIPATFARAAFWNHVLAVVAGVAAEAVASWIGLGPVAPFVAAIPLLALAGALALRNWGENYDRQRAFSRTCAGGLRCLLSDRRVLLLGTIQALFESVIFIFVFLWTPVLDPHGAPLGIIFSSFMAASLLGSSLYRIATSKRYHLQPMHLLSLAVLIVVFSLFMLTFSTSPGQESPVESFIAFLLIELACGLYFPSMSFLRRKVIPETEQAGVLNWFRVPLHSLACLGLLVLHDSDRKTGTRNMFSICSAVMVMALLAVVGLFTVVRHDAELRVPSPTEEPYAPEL
UniProt P48449, sequence (P48449 whole entry, looked up): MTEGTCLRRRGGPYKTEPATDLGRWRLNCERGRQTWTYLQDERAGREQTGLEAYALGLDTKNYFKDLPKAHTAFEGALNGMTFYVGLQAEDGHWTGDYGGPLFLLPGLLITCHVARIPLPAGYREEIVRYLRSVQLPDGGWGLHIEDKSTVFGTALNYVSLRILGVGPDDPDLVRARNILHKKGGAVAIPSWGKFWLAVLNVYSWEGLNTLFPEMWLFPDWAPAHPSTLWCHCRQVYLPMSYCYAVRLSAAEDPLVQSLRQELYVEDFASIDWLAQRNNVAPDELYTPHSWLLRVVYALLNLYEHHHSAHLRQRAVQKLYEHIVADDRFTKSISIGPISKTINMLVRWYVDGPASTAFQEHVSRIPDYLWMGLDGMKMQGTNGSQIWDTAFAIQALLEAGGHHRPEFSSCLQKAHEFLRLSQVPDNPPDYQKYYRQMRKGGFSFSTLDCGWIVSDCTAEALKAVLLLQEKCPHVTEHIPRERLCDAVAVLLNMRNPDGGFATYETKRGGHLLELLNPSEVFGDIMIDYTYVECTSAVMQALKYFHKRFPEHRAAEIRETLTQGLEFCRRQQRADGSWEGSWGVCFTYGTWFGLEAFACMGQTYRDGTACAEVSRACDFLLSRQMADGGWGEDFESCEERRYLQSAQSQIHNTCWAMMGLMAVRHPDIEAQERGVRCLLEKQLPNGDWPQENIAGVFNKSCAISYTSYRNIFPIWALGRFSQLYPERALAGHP
UniProt P01116, sequence (P01116 whole entry, looked up): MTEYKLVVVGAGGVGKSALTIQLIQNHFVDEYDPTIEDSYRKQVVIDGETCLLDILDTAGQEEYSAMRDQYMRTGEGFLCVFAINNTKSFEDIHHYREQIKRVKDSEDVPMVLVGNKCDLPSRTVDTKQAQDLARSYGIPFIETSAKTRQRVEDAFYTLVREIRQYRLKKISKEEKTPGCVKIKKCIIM
UniProt Q8WV07, sequence (Q8WV07 whole entry, looked up): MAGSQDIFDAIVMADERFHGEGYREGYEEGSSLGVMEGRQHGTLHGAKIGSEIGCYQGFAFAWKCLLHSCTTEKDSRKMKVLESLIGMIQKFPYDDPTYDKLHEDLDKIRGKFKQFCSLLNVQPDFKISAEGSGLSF

Compound in the first assay: C1CCN(C1)C(=O)NC2=CC=CC(=C2)NC3=NC=C(C(=N3)NCCC4=CN=CN4)Br
As to the kind of experiment: log2 fold change, soluble protein after heating vs DMSO (PISA); higher = thermal stabilisation; K562 cells, 10 uM, 30 min; active = over 0.2 and 3.5 SD of the protein, either way, in both replicates (recomputed). An outline of the steps:
(§1)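 K562 cells (2×10^6 cells/mL) were treated with 10 μM compound for 30 min, and aliquots were heated for 3 min over 48°C-58°C. Pooled aliquots were extracted in PBS with 0.5% NP-40 at 4°C, and the supernatant after 21,000xg for 90 min was measured by TMTpro 16plex LC-MS/MS with channel sums equalised. Reported thermal stability, relative to control samples and from duplicates, is a log2 fold change.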
As to KLHDC4 (UniProt Q8TBB5), the log2 fold change is -0.113.

In the case of LSS (UniProt P48449), the log2 fold change was 0.005.

On to MAN2B2 (UniProt Q9Y2E5), for which the log2 fold change was -0.02.

Regarding KHDC4 (UniProt Q7Z7F0), the log2 fold change is -0.042.

In the case of MCCC2 (UniProt Q9HCC0), the log2 fold change was 0.004.

As to MAPKAPK5 (UniProt Q8IW41), the log2 fold change is -0.033.

Regarding JMJD6 isoform 3 (UniProt Q6NYC1), the log2 fold change is -0.007.

For LARP4B (UniProt Q92615), the log2 fold change was -0.013.

On to LEO1 (UniProt Q8WVC0), for which the log2 fold change is -0.076.

Turning to KDM1A isoform 2 (UniProt O60341), the log2 fold change is -0.03.

MFSD5 isoform 2 (UniProt Q6N075): the log2 fold change is 0.014.

For the target ITIH4 (UniProt Q14624), the log2 fold change was -0.009.

In the case of LARP4 isoform 4 (UniProt Q71RC2), the log2 fold change is -0.004.

LTV1 (UniProt Q96GA3): the log2 fold change was 0.143.

Regarding LIAS (UniProt O43766), the log2 fold change was 0.028.

Compound in the next assay: C1CN(CCC1(CC2=CC=C(C=C2)Cl)N)C3=NC=NC4=C3C=CN4
Described as above. An outline of the steps:
as §1
Regarding KPNA6 (UniProt O60684), the log2 fold change is -0.07.

As to KDM3B (UniProt Q7LBC6), the log2 fold change was 0.008.

On to LMBRD2 (UniProt Q68DH5), for which the log2 fold change was 0.1.

Take ME2 (UniProt P23368): the log2 fold change was 0.081.

In the case of ILKAP (UniProt Q9H0C8), the log2 fold change was -0.076.

For the target MFN2 (UniProt O95140), the log2 fold change is -0.019.

As to INPP5B (UniProt P32019), the log2 fold change is -0.039.

Take LARP1 (UniProt Q6PKG0): the log2 fold change is -0.172.

As for MIER1 isoform 12 (UniProt Q8N108), the log2 fold change is 0.028.

As to L2HGDH (UniProt Q9H9P8), the log2 fold change was -0.007.

For the target KRAS isoform 2 (UniProt P01116), the log2 fold change was -0.084.

Take LTO1 (UniProt Q8WV07): the log2 fold change is 0.169.

Consider MFN1 (UniProt Q8IWA4), for which the log2 fold change is -0.039.

With IKZF1 (UniProt Q13422), the log2 fold change was 0.

For MAP3K7 (UniProt O43318), the log2 fold change is -0.168.

As to KIF3A (UniProt Q9Y496), the log2 fold change was -0.067.

IMMT isoform 4 (UniProt Q16891): the log2 fold change was -0.013.

As to LDLR (UniProt P01130), the log2 fold change is 0.051.

With LMNA (UniProt P02545), the log2 fold change is 0.013.

Regarding MAGI1 (UniProt Q96QZ7), the log2 fold change is -0.047.

For the target MAP3K4 isoform 2 (UniProt Q9Y6R4), the log2 fold change is 0.07.

For the target IWS1 (UniProt Q96ST2), the log2 fold change is -0.033.

For INTS5 (UniProt Q6P9B9), the log2 fold change was -0.033.

Consider KLHDC4 (UniProt Q8TBB5), for which the log2 fold change was 0.119.

With LSS (UniProt P48449), the log2 fold change was 0.089.

For MAN2B2 (UniProt Q9Y2E5), the log2 fold change was -0.186.

Regarding KHDC4 (UniProt Q7Z7F0), the log2 fold change was 0.025.

For the target MCCC2 (UniProt Q9HCC0), the log2 fold change was 0.035.

With MAPKAPK5 (UniProt Q8IW41), the log2 fold change is 0.012.

Turning to JMJD6 isoform 3 (UniProt Q6NYC1), the log2 fold change is 0.181.

For the target LARP4B (UniProt Q92615), the log2 fold change is -0.042.

As for LEO1 (UniProt Q8WVC0), the log2 fold change is -0.045.

Turning to KDM1A isoform 2 (UniProt O60341), the log2 fold change is -0.069.

In the case of MFSD5 isoform 2 (UniProt Q6N075), the log2 fold change is 0.034.

As to ITIH4 (UniProt Q14624), the log2 fold change is 0.079.

Take LARP4 isoform 4 (UniProt Q71RC2): the log2 fold change is -0.035.

As for LTV1 (UniProt Q96GA3), the log2 fold change was -0.284.

Take LIAS (UniProt O43766): the log2 fold change was 0.
